Experimental data as given in ChEMBL document CHEMBL1157539, “Thousands of chemical starting points for antimalarial lead identification” (Nature, 2010).

Legend:
Format in all cases: functional
Plasmodium falciparum [1] = assay: GSK_TCMDC: Inhibition of Plasmodium falciparum 3D7 in whole red blood cells, using parasite LDH activity as an index of growth. Test compounds present at 2uM
Plasmodium falciparum [2] = assay: GSK_TCMDC: Inhibition of Plasmodium falciparum Dd2 in whole red blood cells, using parasite LDH activity as an index of growth. Test compounds present at 2uM
HepG2 = assay: GSK_TCMDC: Percent inhibition of human HepG2 cell line. Test compounds present at 10uM.

| SMILES | Inhibition (Plasmodium falciparum [1]) [%] | Inhibition (Plasmodium falciparum [2]) [%] | Inhibition (HepG2) [%] |
| --- | --- | --- | --- |
| CC(CCc1ccccc1)NCC(O)c1ccc2c3c(cccc13)S(=O)(=O)N2C.Cl (stereo not drawn) | 99 | 99 | 16 |
| CCCNC[C@@H](O)[C@H](Cc1ccccc1)NC(=O)c1cc(NCC)cc(N2CCCCS2(=O)=O)c1.Cl | 97 | 74 | 0 |
| COc1ccc(NC(=O)c2cccc(Br)c2)cc1N1CCN(CCCCCCCN2CCN(c3cc(NC(=O)c4cccc(Br)c4)ccc3OC)CC2)CC1.Cl | 99 | 93 | 97 |
| CC[C@H](C)[C@@H](C(=O)N1CCOCC1)N1CC[C@H](NS(=O)(=O)CC(C)(C)c2ccc(Cl)cc2)C1=O | 100 | 95 | 0 |
| Cc1cc(C)c(-c2n[nH]c3c2C(c2cccc(Cl)c2)N(Cc2ccco2)C3=O)c(O)c1 (stereo not drawn) | 96 | 89 | 0 |
| CCC(C)c1ccc(Nc2nc(C)cc(N(CC)CCCN3CCCCC3)n2)cc1.O=C(O)C(F)(F)F (stereo not drawn) | 100 | 83 | 55 |
| CN(CCCCCN1CCC(NC(=O)Nc2ccc(C(F)(F)F)cc2)C1)C(=O)/C=C/c1ccc(Cl)c(Cl)c1 (stereo not drawn) | 100 | 11 | 28 |
| Cc1[nH]c(C)c(-c2ccc(Oc3cccc(Cl)c3)cc2)c(=O)c1Br | 98 | 97 | 46 |
| Cl.c1ccc2c(Nc3ccc(Cc4ccc(Nc5c6ccccc6nc6ccccc56)cc4)cc3)c3ccccc3nc2c1 | 100 | 100 | 93 |
| O=C(Cc1ccc(NC(=O)c2ccc(O)c(-c3ccc(Cl)c(Cl)c3)c2)cc1)NCCN1CCCCC1 | 95 | 63 | 12 |
| O=C(NCc1cccc(C(F)(F)F)c1)c1ccc(-c2nc3cc(F)c(F)cc3[nH]2)cc1 | 97 | 7 | 0 |
| O=C(Cc1n[nH]c(=O)c2ccccc12)Nc1cccc(C(=O)Nc2cccc(C(F)(F)F)c2)c1 | 97 | 90 | 0 |
| COc1cccc(-c2ccc(C(=O)NC3CCN(Cc4ccc(C(C)(C)C)cc4)CC3)s2)c1.O=C(O)C(F)(F)F | 85 | 23 | 43 |
| C=CCn1c(=N)n(CC(O)c2ccc(Cl)c(Cl)c2)c2ccccc21.Cl (stereo not drawn) | 91 | 80 | 15 |
| COc1ccc(N2CCN(CCCN3CCN(C(=O)c4ccc(/C=C/c5ccc(Cl)c(Cl)c5)cc4)CC3)CC2)c(OC)c1.O=C(O)/C=C/C(=O)O | 93 | 52 | 47 |
| CC(C)(C)c1nn(-c2ccc(Cl)cc2)c2[nH]c(=O)c(CNC3CCCC3)cc12 | 99 | 99 | 0 |
| CC[C@H](NC(=O)c1c(CN2CCC(N3CCCCC3)CC2)c(-c2ccccc2)nc2c(Cl)c(O)ccc12)c1ccccc1.Cl | 100 | 66 | 0 |
| CCOc1ccc2c(c1)OC(c1ccccc1)(C(F)(F)F)NC2=O (stereo not drawn) | 100 | 98 | 0 |
| CN(C)CCNC(=O)[C@H](CC1CCCCC1)NC(=O)c1ccc(O)c(-c2ccc(Cl)c(Cl)c2)c1 | 98 | 97 | 0 |
| CC1(C)N=C(N)N=C(NOCc2ccc(Cl)c(Cl)c2)N1 | 96 | 27 | 5 |
| COC(=O)C(C)(C)Cc1c(SC(C)(C)C)c2cc(C(C)C)ccc2n1Cc1ccc(Cl)cc1 | 96 | 96 | 0 |
| c1ccc(Oc2ccc(Nc3ccnc4ccc(-c5ccco5)cc34)cc2)cc1 | 87 | 32 | 0 |
| c1ccc(-c2n[nH]cc2Nc2ccnc3ccccc23)nc1 | 100 | 98 | 36 |

| SMILES | Inhibition (Plasmodium falciparum [1]) [%] | Inhibition (Plasmodium falciparum [2]) [%] | Inhibition (HepG2) [%] |
| --- | --- | --- | --- |
| Cc1ccc(Nc2cc(C)nn2-c2nc(C)cc(O)n2)cc1 | 97 | 95 | 54 |
| COc1ccc(Nc2nccc(NCCNC(=O)Nc3ccccc3F)n2)cc1 | 85 | 4 | 4 |
| Br.Oc1ccc(CCNCCCCCCNCCc2ccc(Cl)cc2)c(Cl)c1O | 100 | 30 | 23 |
| O=C(O)C(F)(F)F.c1ccc(CNCc2cccc(-c3ccc(-c4nc5ccccc5[nH]4)s3)c2)cc1 | 95 | 63 | 8 |
| CCN1CCN(c2cc(C)c3cc(NC(=O)c4cccc(OC)c4)ccc3n2)CC1 | 99 | 15 | 5 |
| Br.Oc1ccccc1CCNCC1CCc2ccccc2C1 (stereo not drawn) | 98 | 98 | 37 |
| CN1CCN(CCCN(Cc2cccc(-c3ccc(CNCCc4ccccc4)cc3)c2)C(=O)c2cccs2)CC1.O=C(O)C(F)(F)F | 100 | 97 | 86 |
| CC1CN(c2ncc(-c3ccc(CNC4Cc5ccccc5C4)cc3)cn2)CC(C)N1.O=CO (stereo not drawn) | 85 | 78 | 27 |
| CN1CCCN(Cc2ccc(-c3cccc(NC(=O)c4ccc(Cl)cc4)c3)cc2)CC1.O=C(O)C(F)(F)F | 98 | 50 | 34 |
| O=c1cc(NCC2(CNCc3cn(Cc4ccccc4)c4ccccc34)CCCCC2)[nH]c2ccccc12 | 100 | 56 | 27 |
| CCCCC(O)c1cc(O)c2c(c1)OC(C)(C)CC2C1=CCN(Cc2ccc3ccccc3c2)CC1 (stereo not drawn) | 100 | 97 | 7 |
| N=C(N)NC(=O)Nc1cc(Br)c(Br)c(Br)c1 | 100 | 89 | 0 |
| COc1ccc(CNCc2ccc(-c3ccc(-c4nc5cc(C(F)(F)F)ccc5[nH]4)cc3)cc2)cc1.O=C(O)C(F)(F)F | 100 | 99 | 75 |
| COc1nc2c(CCN3CCC(NCc4ccc5c(c4)NCCO5)CC3)c(Cl)cnc2cc1F.Cl | 100 | 98 | 23 |
| CC(C)C[C@H](NC(=O)c1cc2ccccc2s1)C(=O)N[C@H]1CCN(Cc2ccc(OC[C@@H]3CCCN3C)c(Cl)c2)C1.O=C(O)C(F)(F)F | 100 | 81 | 83 |
| COc1ccc(-c2nonc2NC(=O)c2ccc(OC(C)C)cc2)cc1OC | 100 | 99 | 11 |
| O=C(Cc1ccccc1)NC(Nc1ccc([N+](=O)[O-])cc1)C(Cl)(Cl)Cl (stereo not drawn) | 99 | 100 | 21 |
| CCOC(=O)c1ccc(N=C2SC(=Cc3cc(Br)ccc3O)C(=O)N2C)cc1 | 99 | 96 | 0 |
| CCC(C)(CC)C(=O)n1ncc2c3c(N)nc(N)nc3ccc21 | 94 | 6 | 73 |
| COc1ccc(CCN(C)CCOc2ccc(NC(=O)c3cccc4c(=O)c5cc(SC)ccc5[nH]c34)cc2)cc1OC | 97 | 82 | 52 |
| CCCCCCCCNCCCSCCCNCCCCCCCC.Cl | 97 | 47 | 63 |
| FC(F)(F)c1ccc2[nH]c(-c3ccc(-c4ccc(CNCc5ccccc5)cc4)cc3)nc2c1.O=C(O)C(F)(F)F | 100 | 96 | 22 |
| CC(C)C[C@H](NC(=O)c1ccc(OCCN2CCOCC2)cc1)C(=O)N[C@H](/C=N/N1CCN(C)C1=O)CCc1ccccc1 | 90 | 65 | 3 |
